MITF TRPM1 inh – inhibitors of MITF-dependent TRPM1 promoter reporter, primary screen, cell-based, SK-MEL-5, single point, luciferase; SK-MEL-5 TRPM1 promoter luciferase, 24 h; inhibition, % at 12.5 µM; actives 0.83% (n = 330,000); AID 488899, 2010;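 active means mean inhibition across replicates of 60% or more, whatever share of single replicates reaches that level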
EBV LMP1 NFkB – EBV LMP1-driven NF-kappaB luciferase reporter inhibitors, primary screen, cell-based, luminescence, single point; LMP1-induced NF-kappaB luciferase reporter cells; inhibition, % at 12.5 µM; actives 0.69% (n = 350,000); in the data active means inhibition above about 41%
TWEAK-Fn14 inh – inhibitors of TWEAK-Fn14 signaling, primary screen, luciferase reporter cells, uHTS; actives 2% (n = 360,000); TWEAK-stimulated Fn14 reporter cells, luciferase luminescence, 8 h; AID 1159606, 2016; inhibition, % at 10 µM; in the data active means inhibition above about 50%
Shn3 inh set2 – reduction of Shn3 3'UTR firefly luciferase signal, primary screen, Schnurri-3 inhibitor project, cell-based, Clone20 osteoblasts, set 2 | Clone20 osteoblast Shn3 3'UTR firefly luciferase, 24 h | inhibition, % at 12.5 µM | actives 0.52% (n = 360,000);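 active means mean inhibition of at least 75% with every replicate also reaching 75%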
TROY NFkB inh – inhibitors of TROY-driven NF-kB signaling, primary screen, Q293 LMP1-TROYcd cells, NF-kB luciferase, uHTS | Q293 LMP1-TROYcd NF-kB luciferase reporter, 4 h | inhibition, % at 10 µM | actives 0.98% (n = 360,000) | AID 1347056, 2019;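 active means compounds whose plate-normalised and pattern-corrected inhibition of the luciferase reporter signal at the single screening dose is 50% or more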
HIF-2a inh – HIF-2a reporter inhibitors, primary screen, luminescence, 786-0 RCC cells | 786-0 RCC cells HIF-2a reporter, luciferase luminescence, overnight | inhibition, % at 18.8 µM | actives 0.72% (n = 360,000);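 active means inhibition of the luminescence signal of 40% or more relative to plate controls, in a single-dose primary screen at 18.75 µM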
Numbers stand for hits; – = inactive; · = not tested or not shown. Compounds with a hit are over-represented: about 3.4% of the library has one in this group of screens.

SMILES	MITF TRPM1 inh	EBV LMP1 NFkB	TWEAK-Fn14 inh	Shn3 inh set2	TROY NFkB inh	HIF-2a inh
Cc1nc(NC(=O)CSc2nnc(C3CC3)n2C)sc1C	–	–	–	–	–	–
CCCCCc1ccc(OCCOCCn2c[n+](C)c3ccccc32)c(CCCCC)c1	77	–	89	93	52	–
COc1ccc(Cl)cc1C(=O)NNC(=O)CNC(=O)c1ccco1	–	–	–	–	–	–
N#CCCn1nc2c(c1N)CCC2	–	–	–	–	–	–
COc1ccc(C(=O)C=Cc2ccc3c(c2)OCO3)cc1OC	·	–	–	–	–	–
CCc1nonc1NC(=O)c1oc2ccc(F)cc2c1C	–	41.9	–	–	–	–
C=CCn1c(SCc2ccc3nonc3c2)nnc1-c1cccs1	–	71	–	–	–	–
CNc1ncnc2c1ncn2[C@@H]1O[C@H](CO)[C@@H](O)[C@H]1O	–	55	–	–	–	–
COc1ccc(OCCCC(=O)NCCc2ccc(OC)c(OC)c2)cc1	–	–	–	–	–	–
COC(=O)[C@@]1(Cc2ccc(F)cc2)[C@H]2c3cc(C(=O)N4CCCC4)n(C)c3C[C@H]2CN1C(=O)c1ccccc1	·	·	–	·	–	–
COc1ccc(OCC(=O)Nn2c(-c3ccc(C)cc3)nc3ccccc3c2=O)cc1	–	–	71.9	–	71.6	–
COC(=O)CN(c1ccc(C)cc1)S(=O)(=O)c1ccc2c(c1)n(C)c(=O)c(=O)n2C	–	–	–	–	–	–
O=C(NN=C1CCCC1)c1n[nH]c2c1CCC2	–	–	–	–	–	–
O=C(O)c1ccc(N/N=C/c2ccc(F)c(F)c2)cc1	–	–	67	–	–	–
OC(CNc1ccnc2cc(Cl)ccc12)CNC1CCCCC1 (stereo not drawn)	91	–	–	–	–	–
NNc1nc2cc3c(cc2s1)OCCO3	–	–	53	–	–	–
CC1CN(c2ccc(NC(=S)NNCCC#N)cc2)CC(C)O1 (stereo not drawn)	–	–	–	–	–	–
Nc1nc(=S)c2ncn(C3CCCCC3)c2[nH]1	–	–	–	–	64	–
C[C@@H]1CN([C@@H](C)CO)C(=O)c2cccc(NC(=O)C3CCCCC3)c2O[C@@H]1CN(C)C(=O)NC1CCCCC1	–	–	–	–	–	–
N=NC(=O)c1ccccc1Nc1c(O)[nH]c2ccccc12	–	–	53	–	–	–
CCN(CC)S(=O)(=O)c1cccc(NC(=O)CNc2cccc(S(=O)(=O)N3CCCC3)c2)c1	–	–	–	86.8	–	–
COC(=O)c1cccc(NC(=O)Nc2ccc(Cl)c(Cl)c2)c1	–	–	60	–	–	–
COc1ccc(NS(=O)(=O)c2cccc(C(=O)N3CCN(C/C=C/c4ccccc4)CC3)c2)cc1	·	–	–	–	–	–
C#CCN(Cc1ccco1)C(=O)c1cc(COc2cccc3cccnc23)on1	·	–	–	–	–	–
O=P(CCCCCCCCCP(=O)(c1ccccc1)c1ccccc1)(c1ccccc1)c1ccccc1	–	–	–	88	55	–
SMILES	MITF TRPM1 inh	EBV LMP1 NFkB	TWEAK-Fn14 inh	Shn3 inh set2	TROY NFkB inh	HIF-2a inh
CCCNC(=O)c1ccc2snnc2c1	–	–	–	–	–	–
CC(=O)Nc1cncc(-c2cccc(C(=O)N(C)C)c2)n1	·	·	–	–	–	–
COc1cc(OC)cc(C(=O)Nn2c(C)nc3ccccc3c2=O)c1	–	–	–	–	–	–
COc1ccc(Nc2cc(C)nc(NCc3ccccc3)n2)cc1	–	–	–	88.9	–	–
Cc1c(N2C(=O)/C(=C\c3ccccc3O)SC2=S)c(=O)n(-c2ccccc2)n1C	–	–	–	–	–	–
Cc1cc(-c2ccccc2)nc(N/N=C/c2ccc(O)cc2)n1	–	–	–	–	–	–
Cc1c(C(c2cc3c(cc2Br)OCO3)c2c(C)n(C)n(-c3ccccc3)c2=O)c(=O)n(-c2ccccc2)n1C	–	–	64	–	–	–

Screening results as filed in PubChem.
